# High-throughput results (PubChem)
# Abeta yeast res: A-beta toxicity reversal in yeast | yeast expressing A-beta42, growth rescue, OD600, 48 h; response scale: 0% DMSO, 100% iron-clioquinol control | Potency, µM (top dose mostly 46.1 µM), actives largely listed as activators | 0.063% of 410,000 active; also: nearly all actives have a fitted effect of over 55% in size
#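 Growth rescue measured by 600 nm absorbance after 48 h yeast culture at 30 C with compound. Values normalized between DMSO and an equimolar ferric chloride plus clioquinol control.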
# TDP-43 yeast inh: TDP-43 toxicity inhibition in yeast; AID 652104; 1.8% of 410,000 active; Potency, µM (top dose mostly 46.1 µM), inactives show at the top dose growth rescue (activation), actives largely listed as activators; TDP-43 expressing yeast growth rescue, BacTiter-Glo, 24 h; also: % of control where 0% means no effect; nearly all actives have a fitted effect of over 50% in size
#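 Luminescence from BacTiter-Glo reports growth of TDP-43-expressing yeast after 24 hr at 30 deg C with compound. Cells were raffinose-pregrown to mid-log, then seeded in galactose medium at OD600=0.02.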
# aSyn rescue: alpha-synuclein toxicity inhibition in yeast; Potency, µM (titrated, usually from 46.1 µM), for inactives: at the highest dose growth rescue (activation), most hits filed as activators; AID 652106; 0.14% of 370,000 active; Yeast expressing alpha-synuclein, growth rescue, BacTiter-Glo, 24 h; also: % of control where 0% means no effect; nearly all actives have a fitted effect of over 65% in size
#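 Screening used galactose-induced yeast with toxic alpha-synuclein levels, exposed to compound for 24 hr at 30 deg C. Cell growth, read with BacTiter-Glo luminescence, gave the measured signal.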
# FUS yeast rescue: FUS proteinopathy suppression in yeast; AID 1347120; Potency, µM (titrated, usually from 76.6 µM), hits mostly activators; 0.24% of 390,000 active; S. cerevisiae FUS-expressing, growth rescue, OD600, 24 h;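 also: plate controls were DMSO vehicle for no effect and reference control for full effect; nearly all actives have a fitted effect of over 55% in size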
#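 Cultures pregrown in 2.5% raffinose medium are shifted to minimal medium containing 2% galactose to express toxic FUS. Compounds are tested at several concentrations. After 24hr at 30C, growth is quantified at 600 nm absorbance.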
# The depositor's hits bear a star; i = inactive; ? = inconclusive; . = not tested or not shown; [ ] = remark or other dose. In the library only some 2.1% were active in any assay of this set; here they are far more common. Calls follow the shape of the dose curve; as a rule, active = well fitted curve in the direction sought with a large enough effect; inconclusive = small, poorly fitted or top-dose-only effect, or another doubt; inactive = no such curve, though single readings can be large; an effect the other way counts as inactive or inconclusive. Potency is read from the fitted curve at half-maximal effect.
SMILES,Abeta yeast res,TDP-43 yeast inh,aSyn rescue,FUS yeast rescue
C/C(=N/NC(=O)c1cccnc1)c1cccc(O)c1,.,.,.,i
CCn1nc(-c2ccccc2)c(-c2ccccc2)c(C(=O)Nc2ccccc2C(N)=O)c1=O,i,22%,.,i
FC(F)(F)c1cccc(NC(=S)NCC2COc3ccccc3O2)c1 (stereo not drawn),i,35µM*,-29%,i
Cc1ccc2c(c1)C(CS(=O)(=O)NCc1ccccc1)NC2 (stereo not drawn),.,.,.,i
O=C(O)c1ccc(CSc2nc3ccccc3o2)cc1,i,13µM*,6%,i
O=C(/C=C/c1ccccc1)NC(=S)NNC(=O)c1ccco1,i,11µM*,3.5µM*,?
COc1ccc(/C=N/NC(=O)c2ccn[nH]2)cc1COc1ccc([N+](=O)[O-])c(C)c1,i,25µM*,29%,i
CC(O)(c1cccc(F)c1)c1nc(-c2cccc(C#N)c2)cs1 (stereo not drawn),i,35µM*,10%,i
CN(C)c1ccc(CC2C(=O)Nc3ccccc32)cc1 (stereo not drawn),i,11%,6%,i
CC(C)(C)NC(=O)NC(=O)COc1ccc(Br)cc1Br,i,28µM*,9%,i
O=C(CSc1ccc(-c2ccco2)nn1)Nc1ccccc1F,i,28µM*,7%,i
COc1ccc(C(=O)N2CCC(Oc3cccnc3)CC2)c(OC)c1,.,.,.,i
COc1cccc(NC(=O)CSC2=Nc3ccccc3C3=NC(CC(=O)NCc4ccc5c(c4)OCO5)C(=O)N23)c1 (stereo not drawn),i,5%,.,25µM*
CCn1c(/C=C2\C(=O)N(C)c3ccccc32)nc2ccccc2c1=O,i,?,1%,i
Nc1nc(SCC(=O)N2N=C3/C(=C/c4ccco4)CCCC3C2c2ccco2)n[nH]1 (stereo not drawn),i,1%,-2%,i
Cc1ccc(S(=O)(=O)N2[C@@H](c3ccccc3F)C(C(=O)O)=CC[C@H]2c2ccc3c(c2)OCO3)cc1,i,25%,1%,i
COc1ccccc1C(C)NCC(=O)c1c(C)[nH]c2ccccc12 (stereo not drawn),.,.,11%,.
c1ccc(-c2cnc(-c3ccccc3)nn2)cc1,i,23%,-1%,i
CCCC(=O)N1CCC[C@]2(CC[C@@H](CCC(=O)N(CC)CC)O2)C1,.,.,.,i
CC(=O)c1ccc(Sc2ccccc2)c([N+](=O)[O-])c1,i,11µM*,1%,i
Cc1ccc(C)c(CN2C(=O)c3ccccc3S(=O)(=O)c3ccc(C(=O)N4CCOCC4)cc32)c1,i,9%,.,28µM*
CCN(CC)c1nc(-c2ccccc2Cl)c2cc(Br)ccc2n1,i,28%,.,i
O=C(CSc1ccc(Cl)cc1)c1ccco1,i,7%,-1%,i
Cc1cc(NCCCCCCCNc2cc(C)nc3cc([N+](=O)[O-])ccc23)c2ccc([N+](=O)[O-])cc2n1,i,14µM*,1%,.
C/C(=N/NC(=O)c1cc2ccccc2cc1O)C1C(=O)c2ccccc2C1=O,i,16%,-2%,7.1µM*
SMILES,Abeta yeast res,TDP-43 yeast inh,aSyn rescue,FUS yeast rescue
CCOc1ccc(Nc2nc(N)nc(CSC(=S)N3CCN(c4ccccc4)CC3)n2)cc1,i,0%,13%,i
CC1(C)Cc2c(c(N3CCOCC3)nc3snc(Br)c23)CO1,i,16µM*,4%,i
O=C1c2ccccc2C(=O)N1c1ccccc1,i,4%,0%,i
O=C(Nc1nc(-c2ccccn2)cs1)c1ccco1,?,-8%,18µM*,i
COc1cc(-c2noc(-c3ccc(NCc4cccnc4)c([N+](=O)[O-])c3)n2)cc(OC)c1OC,i,4%,.,i
CCNC(=S)N1CCN(c2ccc([N+](=O)[O-])cc2)CC1,i,5%,-3%,i
COc1ccc(C2CC(=O)c3cnc(NC(=O)c4cccc(OC)c4)nc3C2)cc1 (stereo not drawn),i,?,1%,i
Cc1ncoc1C(=O)N1CCCC(C(=O)c2ccc(-c3ccccc3)c(F)c2)C1 (stereo not drawn),i,22µM*,-40%,?
O=C(OCn1nnc2ccccc2c1=O)c1ccc2ncsc2c1,i,11µM*,?,i
O=C(CCl)Nc1ccccc1Sc1ccc(Cl)cc1,i,11µM*,.,i
COc1ccc(S(=O)(=O)NCC(c2ccco2)S(=O)(=O)c2ccc(C)cc2)cc1F (stereo not drawn),i,?,.,i
